# Data taken from the supplement of paper PMC3484114.
# ± gives the standard deviation.
# System: OVCAR-3-derived ovarian cancer stem-like cells (spheroids)
# Assay: cell growth relative to untreated control; higher = more growth (less inhibition)
# Settings: 2.29 µM; 96 h
# Procedure, shortened: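 Percent growth was calculated against untreated wells once blanks were subtracted and Grubbs outliers removed. The cells were OVCAR-3 spheroid-derived stem-like cells, trypsinized and plated at 50,000 cells/mL in stem cell medium on ultra-low attachment 96-well plates for a 24 h preincubation. They were then exposed to compounds at 2.29 uM for 96 h at 37°C, 5% CO2, in 4 replicate wells, and viability was measured by TOX8 resazurin fluorescence (ex 560/em 590 nm) after 4 h.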
row,SMILES,cell growth [%]
1,COc1cc([C@@H]2c3cc4c(c(O)c3C[C@H]3COC(=O)[C@@H]32)OCO4)cc(OC)c1O,20.4 ± 5.8
2,CC(C)(Br)C(=O)C(Br)Br,88.9 ± 28
3,CO[C@@H](/C(C)=C/C=C/C(C)=C/c1coc(C)n1)[C@@H](C)[C@@H]1C[C@H](O)[C@@]2(C)O[C@@H]2/C=C/[C@@H](C)[C@H]2C[C@H](CC(=O)O2)C[C@@H]2O[C@H]2C(=O)O1,40.6 ± 7.4
4,CO[C@H]1[C@@H](O)[C@@H](C)O[C@H](O[C@H]2[C@H](Oc3cccc4c(O)c5c(=O)oc6ccc(C)c7c(=O)oc(c34)c5c67)O[C@H](C)[C@H](O)[C@@H]2O)[C@@H]1O,67.4 ± 17
5,COC1=C(C)C(=O)C2=C(C1=O)C(CO)N1C(C#N)C3CC4C(C1C2N1CCOC41)N3C (stereo unspecified),14.9 ± 4.6
6,CC(=O)[O][Hg][c]1c(C)c(C)c(C)c(C)c1C,94.5 ± 28
7,C[C@@H]1C[C@H]2CC[C@H](O2)[C@H](C)C(=O)O[C@@H](C)C[C@@H]2CC[C@@H](O2)[C@@H](C)C(=O)O[C@H](C)C[C@H]2CC[C@H](O2)[C@H](C)C(=O)O[C@@H](C)C[C@@H]2CC[C@@H](O2)[C@@H](C)C(=O)O1,31.3 ± 6
8,COC1CC(OC2CCC3(C=O)C4CCC5(C)C(C6=CC(=O)OC6)CCC5(O)C4CCC3(O)C2)OC(C)C1OC1OC(CO)C(O)C(O)C1O (stereo unspecified),8.05 ± 3.3
9,CC1(C)CC2=NO[Se]3=C2C(=NO3)C1,22.1 ± 4.6
10,CCCCCn1cc2c3c(cccc31)C1C=C(C)CN(C)[C@@H]1C2.Cc1ccc(C(=O)OC(C(=O)O)C(OC(=O)c2ccc(C)cc2)C(=O)O)cc1 (stereo unspecified),78.9 ± 11
11,CCCC/C=C/C=C/C=C/CCCCCCCC(=O)OCC(COC(=O)CCCCCCC/C=C/C1C=CC(CCCC)C(C(=O)O)C1C(=O)O)OC(=O)CCCCCCC/C=C/C=C/C=C/CCCC.OCCNCO (stereo unspecified),115 ± 16
12,COc1cc([C@@H]2c3cc4c(c(O)c3C[C@H]3COC(=O)[C@@H]32)OCO4)cc(OC)c1OC,31.1 ± 4.7
13,CCC[CH2][Sn]([CH2]CCC)([CH2]CCC)[O]c1cc(Cl)c(Cl)cc1Cl,8.8 ± 3.7
14,CC(=O)O[C@H]1C[C@H](O[C@H]2[C@@H](O)C[C@H](O[C@H]3[C@@H](O)C[C@H](O[C@H]4CC[C@@]5(C)[C@H](CC[C@@H]6[C@@H]5CC[C@]5(C)[C@@H](C7=CC(=O)OC7)CC[C@]65O)C4)O[C@@H]3C)O[C@@H]2C)OC(C)[C@H]1O[C@@H]1O[C@H](CO)[C@@H](O)[C@H](O)[C@H]1O (stereo partly specified),21.7 ± 8.3
15,O=C1N[C@H]2[C@H](O)[C@H](O)[C@@H](O)[C@H](O)[C@@H]2c2cc3c(c(O)c21)OCO3,19.5 ± 2.6
16,O=C1C=C2C=CC3CC2(O1)C1CCCCN31 (stereo unspecified),49.8 ± 9.5

row,SMILES,cell growth [%]
1,COc1cccc2c1C(=O)c1c(O)c3c(c(O)c1C2=O)C[C@@](O)(C(C)=O)C[C@@H]3O[C@H]1C[C@H](N(Cc2ccccc2)Cc2ccccc2)[C@H](O)[C@H](C)O1,62.8 ± 11
2,CC(O)CCC(=O)c1ccoc1 (stereo unspecified),99 ± 17
3,CC[C@](C)(O)C(=O)O[C@H]1C(=O)O[C@@H]2C[C@H]3C(C)=CC(=O)[C@@H](O)[C@]3(C)[C@H]3C4(O)OC[C@]32[C@@H]1[C@@H](C)[C@H]4O,35.2 ± 15
4,Cc1cc(N(CC(C)Br)CC(C)Br)ccc1N=Nc1ccccc1C(=O)O (stereo unspecified),64.5 ± 14
5,COc1ccc(C2C=C(c3ccc4c(c3)OCO4)Oc3c2c(=O)oc2ccccc32)cc1OC (stereo unspecified),56.4 ± 40
6,COc1ccc(C[C@@H]2NC[C@@H](O)[C@@H]2OC(C)=O)cc1,94.2 ± 33
7,CC12CCC3C(CCC4CC(OC(=O)Cc5ccc(N(CCCl)CCCl)cc5)CCC43C)C1CCC(=O)N2 (stereo unspecified),52.8 ± 15
8,NC(=O)OCc1c(O)c2c(c(O)c1COC(N)=O)C(=O)C=CC2=O,95.9 ± 14
9,CC[C@@]1(O)C[C@H](O[C@H]2C[C@H](N(C)C)[C@H](O)[C@H](C)O2)c2c(cc3c(c2O)C(=O)c2c(O)ccc(O)c2C3=O)[C@H]1C(=O)OC,50.3 ± 31
10,Fc1cccc(F)c1C1SCc2nc3ccccc3n21 (stereo unspecified),78.4 ± 9.6
11,O=C1N[C@@H]2C(=C[C@H](O)[C@@H](O)[C@H]2O)c2cc3c(cc21)OCO3,31.7 ± 7.1
12,CN(C)C(=S)SSC(=S)N(C)C,103 ± 17
13,CNC(=O)ON(C(C)=O)C(=O)NC,114 ± 42
14,COC1CC(O[C@H]2CC[C@]3(C=O)[C@H]4CC[C@]5(C)[C@@H](C6=CC(=O)OC6)CC[C@]5(O)[C@@H]4CC[C@]3(O)C2)OC(C)C1O (stereo partly specified),52.2 ± 16
15,c1csc(C[N+]23CN4CN(CN(C4)C2)C3)c1,108 ± 17
